According to the supplement of paper PMC9897528:

system: Scedosporium aurantiacum CBS 136046; experiment: growth inhibition relative to DMSO control (OD600); higher = more antifungal activity, active = 80 or more; extreme values may be limits of the assay; details: 5 µM; 72 h; 37 °C
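Also: conidia screened in RPMI 1640 medium under 5% CO2, growth read by spectrophotometer, medium with 0.5% DMSO serving as the untreated reference.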

Compound	growth inhibition
O=C(O)c1sccc1S(=O)(=O)n1ccc2cc(Br)ccc21	14.6% (inactive)
Nc1ccc2oc(=O)ccc2c1I	8.52% (inactive)
CC1(C)CC(NC(=O)C(=O)Nc2ccc(Cl)cc2)CC(C)(C)N1	8.43% (inactive)
Cn1cncc1[C@@](N)(c1ccc(Cl)cc1)c1ccc2c(c1)c(-c1cccc(Cl)c1)cc(=O)n2C	11.3% (inactive)
O=C(O)c1ccccc1Sc1ncnc2sc3c(c12)CCC3	1.9% (inactive)
Cc1ncc([N+](=O)[O-])n1CC(C)O (stereo unspecified)	22.7% (inactive)
CCc1cc(CCC(=O)Nc2ccccc2O)c(O)nc1C	5.23% (inactive)
Cc1c(CN(C)C(=O)/C=C/c2cnc3c(c2)C(C)(C)C(=O)N3)oc2ccccc12	19.3% (inactive)
O=[N+]([O-])/C(Br)=C/c1ccc(Br)o1	0.879% (inactive)
Cc1cccc(C)c1C(=O)Nc1nc(-c2ccccn2)cc2ccccc12	26.2% (inactive)
COc1ccc(COc2cc3oc(=O)c4cc(C(C)O)ccc4c3cc2OC)cc1 (stereo unspecified)	2.35% (inactive)
COc1c(F)c(F)cc2c(=O)c(C(=O)O)cn(C3CC3)c12	43.8% (inactive)
N#C/C(=C1/SC[C@H](c2ccc(Cl)cc2Cl)S1)n1ccnc1	85.6% (active)
COc1ccccc1NC(=O)c1ccccc1Sc1ccc([N+](=O)[O-])cc1	22.6% (inactive)
O=C(NCc1ncc(C(F)(F)F)cc1Cl)c1c(Cl)cccc1Cl	0% (inactive)
O=C(c1ccccc1)N1CCN(c2ccccc2NC(=O)C(Cl)(Cl)Cl)CC1	33.8% (inactive)
